Screening results from PubChem BioAssay.
PrP UTR inh – inhibition of PrP 5' UTR reporter expression; cell-based PrP 5' UTR mRNA reporter, plate reader; inhibition, % (no concentration beside the values); 340,000 tested, 0.35% active; in the data active = inhibition above about 52%; note: 0 = median of the neutral control wells
PfHsp40 yeast – rescue of yeast from PfHsp40 toxicity, primary screen, S. cerevisiae, ATP luminescence; S. cerevisiae expressing PfHsp40, growth rescue; growth rescue, % at 12.5 µM; 340,000 tested, 0.68% active; in the data active = growth rescue above about 28%, passing the limit was not always enough;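 note: yeast W303a lacking pdr1 and pdr3 grown in galactose medium; growth measured after three days at 30 °C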
PrPC TRFRET – inhibitors of human cell surface prion protein PrPC, primary screen, cell-based, TR-FRET; Major prion protein (Homo sapiens), P04156; TR-FRET read-out; inhibition, % at 13.8 µM; 370,000 tested, 0.43% active; AID 720596, 2013; in the data active = inhibition above about 24%; note: 0% = median of the test wells and 100% = reference compound wells
BJeLR lethal – MLPCN primary cell-based screen for lethality selective to Ras in HRASV12 cells; BJeLR (HRASV12) viability, CellTiter-Glo ATP luminescence, 48 h; inhibition, % (no concentration beside the values); 300,000 tested, 0.17% active; AID 1554, 2009; in the data active = inhibition above about 50%
PriA SSB inh – inhibitors of Klebsiella pneumoniae PriA binding to SSB C-terminal tail, primary screen, biochemical, AlphaScreen; PriA–SSB C-terminal tail interaction (Klebsiella pneumoniae); 430,000 tested, 0.6% active; AlphaScreen SSBct-PriA binding, biotinylated peptide; AID 1272365, 2023; inhibition, % at 33 µM; in the data active = inhibition mostly above about 37%, no sharp cut-off; inactive = mostly below about 20%;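 note: plate controls were negative control peptide for no effect and reference peptide for full effect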
RecA intein inh – Mtb RecA intein splicing inhibitors, primary screen, biochemical, fluorescence, HTS; cell-free RecA intein splicing; inhibition, % (no concentration beside the values); 290,000 tested, 0.75% active; AID 2221, 2009; in the data active = inhibition above about 30%;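 note: 0% = vehicle wells and 100% = reference inhibitor control wells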
Target sequence (P9WHJ3 whole entry, looked up): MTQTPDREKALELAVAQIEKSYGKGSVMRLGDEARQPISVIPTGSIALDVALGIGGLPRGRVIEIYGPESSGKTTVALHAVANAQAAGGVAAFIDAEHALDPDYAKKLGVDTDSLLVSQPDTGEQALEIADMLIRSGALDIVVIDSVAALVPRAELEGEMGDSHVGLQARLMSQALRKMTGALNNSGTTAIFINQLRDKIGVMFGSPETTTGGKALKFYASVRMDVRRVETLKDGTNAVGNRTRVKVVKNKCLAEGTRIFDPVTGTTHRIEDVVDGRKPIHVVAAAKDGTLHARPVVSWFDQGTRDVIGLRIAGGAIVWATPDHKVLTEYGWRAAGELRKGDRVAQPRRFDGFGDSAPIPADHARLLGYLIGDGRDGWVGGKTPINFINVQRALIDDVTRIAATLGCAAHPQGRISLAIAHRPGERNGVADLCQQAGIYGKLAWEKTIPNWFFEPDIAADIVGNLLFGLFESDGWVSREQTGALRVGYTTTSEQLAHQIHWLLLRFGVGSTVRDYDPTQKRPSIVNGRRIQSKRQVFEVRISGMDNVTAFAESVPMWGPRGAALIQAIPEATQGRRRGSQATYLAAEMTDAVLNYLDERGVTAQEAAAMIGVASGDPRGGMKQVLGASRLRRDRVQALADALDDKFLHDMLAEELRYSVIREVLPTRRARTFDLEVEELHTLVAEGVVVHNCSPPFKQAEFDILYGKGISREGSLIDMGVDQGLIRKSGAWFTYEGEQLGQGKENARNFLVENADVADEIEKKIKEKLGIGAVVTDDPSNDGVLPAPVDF
GFP chromophore – counter-screen: blocks GFP chromophore formation, dose response, counter-screen, biochemical, fluorescence, homogeneous | shares compounds with RecA intein inh | cell-free GFP chromophore formation | EC50, µM | 2,100 tested, 83% active; call rule not given here
The depositor's hits bear a star; i = inactive; / = not tested or not shown. Hits are enriched below; roughly 1.9% of the tested compounds scored in any of these assays.

SMILES | PrP UTR inh | PfHsp40 yeast | PrPC TRFRET | BJeLR lethal | PriA SSB inh | RecA intein inh | GFP chromophore
O=C(CCl)c1cc2c3c(c1)CC(=O)N3CCC2 | -29 | 1 | -2 | 6 | -2 | 44* | 39*
O=C1c2ccccc2-c2onc3ccc(N4CCCC4)c1c23 | -12 | 0 | -97 | 9 | 66 | 55* | 24*
Cc1[nH][nH]c(=O)c1C(c1ccc(O)c(Br)c1)c1c(C)[nH][nH]c1=O | -9 | -1 | 0 | 8 | 7 | 98* | 0.46*
O=C1Cc2ccccc2C(=O)N1CCc1ccccc1 | -31 | -1 | 2 | -7 | 10 | 92* | 5.5*
CC(C)C(=O)NNC(=O)c1ccccn1 | -3 | -2 | -3 | -14 | -13 | -3 | /
COc1ccc(C2C(C#N)=C(N)Oc3n[nH]c(C)c32)cc1Cn1cc([N+](=O)[O-])cn1 (stereo unspecified) | -33 | 0 | 0 | -15 | 3 | 76* | 12*
O=C(NC[C@H](O)Cn1ccccc1=O)C1(c2ccc(Cl)cc2)CCCC1 | / | / | / | / | -3 | / | /
O=[N+]([O-])c1c(Nc2ccccc2O)cc(Cl)c2nonc12 | -23 | -2 | -21 | 3 | 17 | 96* | 1.5*
COc1cccc(-n2nc(C(N)=O)c(O)cc2=O)c1 | -11 | -1 | -1 | -4 | -3 | -1 | /
CC(=NNC(=O)c1ccc(Br)o1)C(C)C | / | / | / | / | 9 | / | /
CCOC(=O)C1=C(Cc2ccc(OC)cc2)C(=O)c2ccccc2C1=O | -37 | 6 | / | / | 14 | / | /
O=C1C=C(Nc2ccc(O)cc2)C(=O)c2ccccc21 | -72 | -1 | -60 | 24 | 49 | 73* | 3.6*
O=C(C1CCN(C2CC(=O)N(c3ccc(Cl)cc3)C2=O)CC1)N1CCOCC1 (stereo unspecified) | -2 | 2 | 6 | 2 | -4 | -1 | /
Cn1c(=O)c2c(SCC(=O)NCC3CCCO3)nc(-c3cccc([N+](=O)[O-])c3)nc2n(C)c1=O (stereo unspecified) | / | / | / | / | -15 | / | /
O=C(CCc1csc(NC(=O)c2ccc[nH]c2=O)n1)Nc1ccc2c(c1)OCCO2 | / | / | / | / | 10 | / | /
COC(=O)CCS(=O)(=O)c1nc(-c2ccccc2)cc(C(F)(F)F)n1 | 17 | 12 | / | 3 | -6 | 67* | 11*
COC(=O)c1nn(-c2ccc3c(c2)OCO3)cc1O | -68 | 0 | 10 | 5 | -5 | -1 | /
N#CC1(NC(=O)COC(=O)c2cc(O)c3ccccc3c2O)CCCCC1 | -8 | 1 | / | 7 | 0 | 81* | 4.8*
S=C(NCc1ccccc1)N/N=C/c1ccccn1 | / | / | / | / | i | / | /
COc1ccc2cnn(-c3ccc(OC(F)(F)F)cc3)c(=O)c2c1OC | -47 | 10 | 0 | 3 | -9 | 0 | /
COC(=O)C(O)(c1c(C)[nH]n(-c2ccccc2)c1=O)C(F)(F)F (stereo unspecified) | -11 | 1 | -2 | -1 | 16 | 92* | 7.5*
O=C(O)c1ccccc1C(=O)Nc1ccccc1NC(=O)c1ccccc1C(=O)O | / | / | -5 | 0 | -3 | / | /
O=C(NC1(O)C(=O)c2ccccc2C1=O)c1c(Cl)cccc1Cl | -22 | 1 | -4 | -5 | 23 | 34* | 36*
FC(F)(F)c1cccc(Oc2nc(-c3ccccc3)nnc2C(F)(F)F)c1 | -18 | -1 | -7 | -2 | -10 | 58* | 1.5*
O=c1oc2ccccc2nc1C=C(O)/C=C\c1ccccc1 | / | / | / | / | 3 | / | /
SMILES | PrP UTR inh | PfHsp40 yeast | PrPC TRFRET | BJeLR lethal | PriA SSB inh | RecA intein inh | GFP chromophore
COc1cccc(-n2nnc3c(N4CCN(C(=O)c5c(F)cccc5Cl)CC4)ncnc32)c1 | / | / | / | / | -18 | / | /
Cc1ccc(C)c(Sc2ccc(NC(=O)CCl)cc2)c1 | / | / | 3 | 1 | -2 | 91* | 7*
CCCCOc1ccc(C(=O)Nc2ccc3c(c2)N(C(C)=O)CC3)cc1 | / | / | / | / | -6 | / | /
Cc1ccc(C2=NN(C(=O)CCl)C(c3cccs3)C2)o1 (stereo unspecified) | -16 | 1 | -9 | 11 | 2 | 74* | 4.6*
CCOc1cc(CNc2ccc(O)cc2)ccc1OCc1ccc(Cl)cc1Cl | -12 | 24 | / | 5 | 2 | 40* | >38
Cc1nn(C)c(C)c1/C=N/NC(=O)C(C)(C)Oc1ccc(Cl)cc1 | 5 | -1 | / | 3 | / | 1 | /
COC(CNC(=O)c1ccoc1)c1ccccc1C (stereo unspecified) | / | / | / | / | 8 | / | /
Cc1[nH]nc2c1C(c1ccoc1)C(C#N)=C(N)O2 (stereo unspecified) | 2 | -1 | 1 | 1 | -7 | 84* | 18*
O=c1cc(-c2c(F)c(F)c(F)c(F)c2F)oc2c(F)c(F)c(F)c(F)c12 | / | / | / | -15 | -1 | 86* | 13*
Cc1[nH][nH]c(=O)c1C(c1ccc(-c2cccc(C(=O)O)c2)o1)c1c(C)[nH][nH]c1=O | -19 | -2 | 3 | 2 | -6 | / | /
O=C(Cc1ccc(F)cc1)N1CCN(c2ccc(-c3ccccc3)nn2)CC1 | / | / | / | / | 2 | / | /
COc1ccccc1/C=C/C1(C(=O)NC2CCCC2)CC(=O)N1c1ccc(F)cc1 (stereo unspecified) | -28 | 12 | 0 | 1 | -18 | 57* | 22*
CCOC(=O)c1cc2cc3ccccc3cc2[nH]1 | -71 | 1 | -1 | / | -35 | 44* | >38
Cc1ccccc1C(=O)Nc1ccc2c(c1)C(=O)NCCO2 | / | / | / | / | 9 | / | /
CON=CNC(=O)N1OC[C@@H]2COc3ccc4ccccc4c3[C@@H]21 | / | / | / | / | -12 | / | /
O=C(CNC(=O)C1COc2ccccc2O1)N/N=C\c1ccccc1Cl (stereo unspecified) | -6 | -1 | -1 | 9 | / | 0 | >38
Brc1cccc(-c2nnc3sc(-c4cccnc4)nn23)c1 | / | / | / | / | -6 | / | /
CCOC(=O)CCS(=O)(=O)c1nc(-c2ccccc2)cc(C(F)(F)F)n1 | -15 | 1 | / | 23 | -8 | 78* | 7.2*
Cc1ccc(S(=O)(=O)CCCC(=O)Nc2nc3c(s2)C(=O)CC(C)(C)C3)cc1 | / | / | / | / | 1 | / | /
COc1cc(C(=O)Nc2scc(-c3ccccc3)c2C(=O)O)cc(OC)c1OC | -14 | 0 | -1 | -10 | 0 | / | /
O=C(NC[C@H]1Cc2ccccc2CO1)c1cnn2c1OCCC2 | / | / | / | / | -3 | / | /
